Results with a measured potency or affinity are listed apart. Activity calls are given as the source filed them.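 How the source made its calls, unless noted: active means a dose-response fit showing signal loss, with half-maximal concentration no higher than twice the top tested dose; inconclusive means flat fit between 30% and 70% signal loss, or poor fit; inactive means the rest.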
Key:
[1] = C. neoformans lysis by adenylate kinase leakage – AK release luminescence, cherry-picks, dose response (AID 687000;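 active means fitted dose curve reaches 40% lysis signal rise at or below the highest valid concentration tested for that sample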;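 further: luminescent detection of adenylate kinase leaking from lysed yeast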)
[2] = viability loss in HepG2 hepatoma cells – cell-based, cherry-picks, set 2, cytotoxicity control, dose response (AID 687002)
[3] = viability loss in HeLa cells – cell-based, ATP luminescence, cherry-pick samples, cytotoxicity control, dose response (AID 687004;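 active means a fitted half-maximal concentration no higher than twice the top valid tested dose, with signal falling as cells die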)
[4] = toxicity toward HepG2 liver cells – cell-based, plate reader, cherry-pick, antagonist series, cytotoxicity control, dose response (AID 743416; call rule not given here)

| SMILES | outcome [1] | outcome [2] | outcome [3] | outcome [4] |
| --- | --- | --- | --- | --- |
| COc1cccc(CNC(=O)COc2ccc(C(=O)c3ccccc3)cc2)c1 | inactive | inactive | inactive | – |
| CNC(=O)CN(c1ccccc1)S(=O)(=O)c1ccc(F)cc1 | inactive | inactive | inactive | – |
| CCOC(=O)CSc1ncnc2c1cnn2-c1ccc(Cl)cc1 | inactive | inactive | inactive | – |
| Cc1ccc2c(C)c(C(=O)N3CCN(Cc4ccccn4)CC3)oc2c1C | inactive | inactive | inactive | – |
| COc1ccccc1-c1ccc([C@H]2[C@H](C#N)N(C(=O)C3CC3)[C@H]2CO)cc1 | inactive | inactive | inactive | – |
| O=C(c1c(Cl)cccc1Cl)N1CCN(c2ccccn2)CC1 | inactive | inactive | inactive | – |
| Cc1ccccc1NC(=O)C1CCC(=O)N1 (configuration not stated) | inactive | inactive | inactive | – |
| COc1cccc(S(=O)(=O)Nc2ccc3c(c2)[C@H]2C[C@@H](CC(=O)NC4CCCCC4)O[C@@H](CO)[C@H]2O3)c1 | inactive | inactive | inactive | – |
| CN1C[C@@H]2C(c3ccc(C(F)(F)F)cc3)C3(c4ccccc4)CC2(C3)[C@H]1c1ccccc1 (some centres not stated) | inactive | inactive | inactive | – |
| COC(=O)C1=C(C)N(Cc2ccc(Cl)cc2)C(=S)NC1c1cccc(OC)c1 (configuration not stated) | inactive | inactive | inactive | – |
| C#CCN(C(=O)c1ccc(OC2CCN(C(=O)CCOC)CC2)cc1)C1CCCCC1 | inactive | inactive | inactive | – |
| Cc1ccccc1OCC(=O)NC(C)c1ccccc1 (configuration not stated) | inactive | inactive | inactive | – |
| O=C(C[C@H]1CC[C@@H]2[C@H](COC[C@H](O)CN2CC2CCOCC2)O1)NCc1ccc(Cl)cc1 | inactive | inactive | inactive | – |
| Cc1ccc(S(=O)(=O)N2CC[C@@H]3[C@H]2c2cc(-c4ccccc4F)ccc2N[C@@H]3CO)cc1 | inactive | inactive | inactive | – |
| COc1ccc(NC(=O)N(C)C[C@H]2OCCCC[C@@H](C)Oc3ccc(NC(=O)c4ccccc4)cc3C(=O)N([C@H](C)CO)C[C@H]2C)cc1 | inactive | inactive | inactive | – |
| O=C(c1cccnc1)N1C[C@H]2[C@@H](c3ccccc31)[C@@H](CO)N2C(=O)Nc1ccc(F)cc1 | inactive | inactive | inactive | – |
| O=C(C[C@H]1CC[C@H]2[C@@H](COC[C@H](O)CN2C(=O)Nc2ccc3c(c2)OCO3)O1)N1CCN(c2ccccc2)CC1 | inactive | inactive | inactive | – |
| Cc1cc(OCC(=O)N(C)Cc2ccccc2)cc(C)c1Cl | inactive | inactive | inactive | – |
| O=C(C[C@@H]1CC[C@H](NC(=O)Cc2ccccn2)[C@@H](CO)O1)NCCc1ccccc1 | inactive | inactive | inactive | – |
| CCC(=O)Nc1ccc2c(c1)C(=O)N(C)C[C@H](OC)[C@@H](C)CN[C@H](C)CO2 | inactive | inactive | inactive | – |
| Cc1cccc(NC(=O)CN(C)C(=O)C2CCCC2)c1C | inactive | inactive | inactive | – |

| SMILES | outcome [1] | outcome [2] | outcome [3] | outcome [4] |
| --- | --- | --- | --- | --- |
| Cc1ccc(OCC(=O)NC(C)c2ccccc2)cc1 (configuration not stated) | inactive | inactive | inactive | – |
| CCCC[C@@H]1CNC(=S)N1CCc1cccc(F)c1 | inactive | inactive | inactive | – |
| O=C(C[C@@H]1CC[C@@H]2[C@H](COC[C@@H](O)CN2C(=O)Nc2ccc(Cl)cc2)O1)NC1Cc2ccccc2C1 | inactive | inactive | inactive | – |
| C[C@H](CO)N1C[C@H](C)[C@H](CN(C)Cc2ccccc2F)Oc2cc(C3=CCCC3)ccc2S1(=O)=O | inactive | – | inactive | – |
| O=C(COc1ccccc1)NCc1ccc2c(c1)OCO2 | inactive | inactive | inactive | – |
| O=C(NC(=S)Nc1ccccc1N1CCOCC1)c1ccccc1F | inactive | inactive | inactive | – |
| Cc1ccc(NC(=O)C2(N3CCC3=O)CCCCC2)cc1 | inactive | inactive | inactive | – |
| Cc1cccc(C)c1NC(=O)C1(C)CCC(=O)N1CCCn1ccnc1 (configuration not stated) | inactive | inactive | inactive | – |
| Cc1ccc(C(=O)Nc2ccc3ncccc3c2)cc1 | inactive | inactive | – | inactive |
| CC(C)c1ccc(OCC(=O)NC(C)c2ccccc2)cc1 (configuration not stated) | inactive | inactive | inactive | – |
| COc1ccc(CN(C)C[C@H]2Oc3ccc(NS(C)(=O)=O)cc3CC(=O)N([C@@H](C)CO)C[C@H]2C)cc1 | inactive | inactive | inactive | – |
| CNC[C@H]1OCCCC[C@H](C)Oc2ccc(NC(=O)Cc3ccccc3)cc2C(=O)N([C@H](C)CO)C[C@@H]1C | inactive | inactive | inactive | – |
| CCC(=O)N1[C@H](CN(C)C(C)=O)[C@@H](c2ccc(C3=CCCCC3)cc2)[C@@H]1CO | inactive | inactive | inactive | – |
| C[C@@H]1CCCCO[C@H](CN(C)Cc2ccccc2)[C@H](C)CN([C@@H](C)CO)C(=O)c2cc(NS(=O)(=O)c3cccs3)ccc2O1 | inactive | inactive | inactive | – |
| CCNC(=O)CN(c1ccc(C)cc1)S(=O)(=O)c1ccc(SC)cc1 | inactive | inactive | inactive | – |
| O=C(CSc1ncnc2c1cnn2-c1ccccc1)NCC1CCCO1 (configuration not stated) | inactive | inactive | inactive | – |
| O=C(CN(c1ccccc1)S(=O)(=O)c1ccc(F)cc1)N1CCCCCC1 | inactive | inactive | inactive | – |
| COc1ccc(C#Cc2ccc3c(c2)O[C@H](CN(C)C(C)=O)[C@@H](C)CN([C@@H](C)CO)S3(=O)=O)cc1 | inactive | inactive | inactive | – |
| Cc1cc(C)c(NC(=O)CNC(=O)CNC(=O)C2CCCCC2)c(C)c1 | inactive | inactive | inactive | – |
| C[C@@H]1CN([C@@H](C)CO)C(=O)c2cc(-c3cncnc3)cnc2O[C@H]1CN(C)C(=O)CN1CCOCC1 | inactive | inactive | inactive | – |
| C[C@H]1CN([C@@H](C)CO)S(=O)(=O)c2ccc(Br)cc2O[C@H]1CN(C)S(=O)(=O)c1ccccc1F | inactive | inactive | inactive | – |

| SMILES | outcome [1] | outcome [2] | outcome [3] | outcome [4] |
| --- | --- | --- | --- | --- |
| CC(=O)c1cccc(NC(=S)NC2CCCCCCC2)c1 | inactive | inactive | inactive | – |
| Cc1ccc(C)c(NC(=O)C2(C)CCN2C(=O)C(C)C)c1 (configuration not stated) | inactive | inactive | inactive | – |
| Cc1ccc(NC(=O)C2CCC(=O)N2)cc1C (configuration not stated) | inactive | inactive | inactive | – |
| CCOC(=O)CNC(=O)CSc1ncnc2c1cnn2-c1ccc(Cl)cc1 | inactive | inactive | inactive | – |
| C[C@H]1CN([C@@H](C)CO)C(=O)c2cc(C#CCN(C)C)cnc2O[C@@H]1CN(C)C(=O)Nc1cccc(F)c1 | inactive | inactive | inactive | – |
| COC(=O)C1=C(C)N(Cc2ccc(F)cc2)C(=S)NC1c1ccc(Cl)cc1 (configuration not stated) | – | inactive | – | – |
| O=C(CN(c1ccc(F)cc1)S(=O)(=O)c1ccccc1)NC1CC2CCC1C2 (configuration not stated) | inactive | inactive | inactive | – |
| CC(=O)NC12CC3CC(C1)CC(C(=O)NCC(=O)Nc1c(C)cc(C)cc1C)(C3)C2 | inactive | inactive | inactive | – |
| O=C(NC(=S)Nc1ccccc1N1CCOCC1)c1ccc([N+](=O)[O-])cc1 | inactive | inactive | inactive | – |
| Cc1noc(C)c1NC(=O)N(C)C[C@H]1Oc2ccc(NC(=O)C3CC3)cc2CC(=O)N([C@@H](C)CO)C[C@H]1C | inactive | inactive | inactive | – |
| O=C1CCC(C(=O)Nc2ccc([N+](=O)[O-])cc2)N1 (configuration not stated) | inactive | inactive | inactive | – |
| C[C@H](NC(=O)C[C@@H]1C=C[C@H](NC(=O)CN2CCOCC2)[C@H](CO)O1)c1ccccc1 | inactive | inactive | inactive | – |
| CC(C)CC#Cc1cnc2c(c1)C(=O)N([C@@H](C)CO)C[C@@H](C)[C@@H](CN(C)C(=O)c1cccc(F)c1)O2 | inactive | inactive | inactive | – |
| Cc1ccccc1-n1ncc2c(SCC(=O)NCc3cccs3)ncnc21 | inactive | inactive | inactive | – |
| O=S1(=O)CCC(N=Cc2cc(Br)ccc2O)C1 (configuration not stated) | inactive | inactive | inactive | – |
| Cc1cccc2sc(N3CCN(C(=O)c4cccs4)CC3)nc12 | – | inactive | inactive | – |
| O=C(COC(=O)CCC1CCCC1)Nc1nc2c(F)c(F)c(F)cc2s1 | – | inactive | inactive | – |
| Fc1ccccc1NC(=S)NN(Cc1ccccc1)c1ccccc1 | – | inactive | inactive | – |
| COC(=O)C1=C(C)N(Cc2ccccc2)C(=S)NC1c1cccc(OC)c1 (configuration not stated) | – | inactive | inactive | – |
| CC(C)c1ccccc1NC(=S)NN(Cc1ccccc1)c1ccccc1 | – | inactive | – | – |

Reference: PubChem BioAssay
